WT yeast gro inh = growth inhibition of WT strain, primary screen, mitochondrial fusion inhibitor project, WT and mutant strains, chemical genetic. hit rate 2.1% among 190,000. inhibition, % at 10 µM. AID 1362, 2008. mitochondrial fusion phenotypic screen; in the data active = inhibition above about 58%; tested in S. cerevisiae
Calpain2 inh = inhibitors of pig calpain II, primary screen, biochemical, fluorogenic peptide substrate, 1536-well | hit rate 0.37% among 220,000 | purified calpain II, 30 min | AID 1236, 2008 | inhibition, % at 16 µM;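 active = inhibition above about 50%, limit read from the data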
KCC2 mod = KCC2 cotransporter modulators, thallium flux, primary screen, cell-based, HEK293 KCC2, FluoZin-2 fluorescence, MLSMR; KCC2 cells, thallium flux FluoZin-2 fluorescence; Solute carrier family 12 member 5 (Homo sapiens), Q9H2X9; B-score of Tl+ flux slope (higher = more flux/activation; lower = inhibition) at 10 µM; hit rate 2.2% among 190,000;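 active = thallium flux slope and its plate-corrected score both differing from the plate sample mean at a set confidence after two filtering rounds, in either direction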;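 note: slope of fluorescence scaled to starting intensity during 10 to 20 s after thallium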
ROMK mod = ROMK potassium channel modulators, primary screen, cell-based, thallium flux, MLSMR library; ATP-sensitive inward rectifier potassium channel 1 (Homo sapiens), P48048; Tet-inducible ROMK, thallium flux fluorescence; actives lie on both sides; B-score at 10 µM; hit rate 2% among 130,000; AID 1918, 2009;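 active = signal ratio slope over the read window, or its plate-corrected B-score, at least 3 SD from the plate mean, either direction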;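 note: B-score of the F/F0 ratio slope over 7 to 12 s after thallium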
Target sequence (P48048 whole entry, looked up): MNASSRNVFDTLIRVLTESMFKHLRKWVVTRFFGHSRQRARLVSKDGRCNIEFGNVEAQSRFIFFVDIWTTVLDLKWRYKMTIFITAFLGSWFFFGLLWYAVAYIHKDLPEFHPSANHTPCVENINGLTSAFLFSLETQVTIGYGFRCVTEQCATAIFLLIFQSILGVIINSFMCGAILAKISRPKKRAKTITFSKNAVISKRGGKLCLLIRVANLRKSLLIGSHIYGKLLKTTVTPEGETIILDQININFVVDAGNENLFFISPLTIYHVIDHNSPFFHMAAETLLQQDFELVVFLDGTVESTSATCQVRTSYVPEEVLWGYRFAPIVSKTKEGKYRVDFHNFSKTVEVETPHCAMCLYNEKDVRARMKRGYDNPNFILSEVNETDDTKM
L major viab = Leishmania major promastigote growth inhibition, primary screen; Leishmania major promastigotes, resazurin fluorescence viability; inhibition, % at 10 µM; hit rate 9% among 200,000; AID 1063, 2008; in the data active = inhibition above about 50%;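 note: promastigotes grown with compound for 44 hours at 28 °C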
* hit, by the source's call. Only some compounds are listed: those with a hit (about 12% of all), similar ones and a draw of the others.

For COC1=C(Nc2ccc(OC)cc2)C(=O)c2ccccc2C1=O the results were WT yeast gro inh 11, Calpain2 inh 8, KCC2 mod -0.86, ROMK mod -0.81 and L major viab 69*.
Screening O=c1[nH]nc(N2CCOCC2)c(=O)[nH]1 returned Calpain2 inh -11 and KCC2 mod -0.12.
COc1ccc(C2CCN(Cc3cccnc3)CC2O)cc1 (stereo not drawn) was read as WT yeast gro inh -9, Calpain2 inh -7, KCC2 mod -0.037, ROMK mod -0.17 and L major viab 88*.
O=C(c1cc2sccc2n1Cc1ccccc1)N1CCCc2ccccc21 was read as WT yeast gro inh 13, Calpain2 inh 4, KCC2 mod -1.1, ROMK mod -0.69 and L major viab 63*.
`O=C1c2ccccc2C(=O)N1CCCCN(C(=O)c1cc([N+](=O)[O-])ccc1Cl)c1ccc(Cl)cc1` gave WT yeast gro inh 66*, Calpain2 inh 28, KCC2 mod -0.018, ROMK mod 0.88 and L major viab 58*.
Screening O=C(CN1CCN(Cc2ccc3c(c2)OCO3)CC1)c1c[nH]c2ccccc12 returned WT yeast gro inh 0, Calpain2 inh 1, KCC2 mod 1.2 and L major viab 86*.
Screening CNC(=O)CSc1cnc2ccccc2n1 returned WT yeast gro inh 7, Calpain2 inh 26, KCC2 mod 0.18, ROMK mod 0.96 and L major viab -5.
For Cc1ccc(NC(=S)N(CCCN2CCOCC2)Cc2cccs2)c(C)c1 the results were WT yeast gro inh 0, Calpain2 inh 22, KCC2 mod 0.0026, ROMK mod -1.6 and L major viab 69*.
`c1ccc(Nc2nc(NCC3CCCO3)c3ccccc3n2)cc1` (stereo not drawn) gave WT yeast gro inh 32, Calpain2 inh -9, KCC2 mod -0.12, ROMK mod -1.7 and L major viab 99*.
Screening COc1cc(C(c2c(C)[nH][nH]c2=O)c2c(C)[nH][nH]c2=O)ccc1OC(=O)c1cccc([N+](=O)[O-])c1 returned WT yeast gro inh 16, Calpain2 inh 23, KCC2 mod 0.18 and L major viab 6.
For CC1CCN(C(=S)c2cn(Cc3cccc(F)c3)c3ccccc23)CC1 the results were WT yeast gro inh 71*, Calpain2 inh 41, KCC2 mod 0.88, ROMK mod 0.67 and L major viab 67*.
For O=C(/C=C/c1ccccc1Cl)N(Cc1cccs1)C1CCS(=O)(=O)C1 (stereo not drawn) the results were Calpain2 inh 12 and KCC2 mod -1.6.
For CSc1ccccc1NS(=O)(=O)c1ccccc1 the results were WT yeast gro inh 22, Calpain2 inh 15, KCC2 mod -0.24 and L major viab -2.
`COc1ccccc1-c1ccc(SCc2ccc([N+](=O)[O-])cc2)nn1` gave WT yeast gro inh 26, Calpain2 inh 7, KCC2 mod 0.053, ROMK mod -1.2 and L major viab 5.
O=c1cc(-c2ccccc2)nc(SCc2ccccc2F)[nH]1 was read as WT yeast gro inh 0, Calpain2 inh 12, KCC2 mod 2, ROMK mod -0.19 and L major viab 7.
COc1cc2oc3ccccc3c2cc1N(CC(=O)N1CCCCC1)S(=O)(=O)c1ccc(C)cc1 was read as WT yeast gro inh 4, Calpain2 inh -58, KCC2 mod 0.23, ROMK mod -4.9* and L major viab 17.
`CCCCOC(=O)c1ccc(NC(=S)NC(=O)c2c(Cl)cnn2CC)cc1` gave WT yeast gro inh 19, Calpain2 inh -35, KCC2 mod 23* and L major viab 5.
`CCCCCCOc1cccc(N)c1` gave WT yeast gro inh -50, Calpain2 inh -3, ROMK mod 0.04 and L major viab 3.
Screening COc1ccccc1/C=N/NC(=O)c1cccc(OC(F)(F)C(F)F)c1 returned WT yeast gro inh 6, Calpain2 inh 22, KCC2 mod -0.61 and L major viab 38.
Screening CC(C)COc1nc2c(c(=O)n(C)c(=O)n2C)n1C returned Calpain2 inh 8 and KCC2 mod -0.34.
Screening O=c1cc(CN2CCN(C/C=C/c3ccccc3)CC2)c2cc(O)c(-c3ccccc3)cc2o1 returned WT yeast gro inh 84*, Calpain2 inh -2, KCC2 mod 0.99, ROMK mod 0.92 and L major viab 80*.
For Cc1c(NC(=O)c2ccc(CN3CCc4ccccc4C3)cc2)c(=O)n(-c2ccccc2)n1C the results were WT yeast gro inh 9, Calpain2 inh -12, KCC2 mod 0.44 and L major viab 0.
For CC1CN(C(=O)N(C)C)CCN1C(=O)N(C)C (stereo not drawn) the results were WT yeast gro inh 66*, Calpain2 inh -1, KCC2 mod 1.9, ROMK mod 0.16 and L major viab -4.
CN(C)c1ccc(C(O)P(=O)(OC2CCCCC2)OC2CCCCC2)cc1 (stereo not drawn) was read as Calpain2 inh -2 and KCC2 mod -0.15.
CCOC(=O)C1=C(C)NC(=O)NC1/C(C)=C/c1ccccc1 (stereo not drawn) was read as WT yeast gro inh 13, Calpain2 inh -49, KCC2 mod 0.49, ROMK mod -0.11 and L major viab -3.
For CC(C)(C)NC(=O)NC(=O)CN1CCN(c2cccc(Cl)c2)CC1 the results were Calpain2 inh -1 and KCC2 mod -0.3.
For S=c1[nH]cnc2sc(-c3ccccc3)cc12 the results were WT yeast gro inh 41, Calpain2 inh -2, KCC2 mod 196*, ROMK mod 7.7* and L major viab -10.
For CC(C)N(Cc1nc(-c2ccccc2)no1)C(=O)C(C)(C)C the results were WT yeast gro inh -2, Calpain2 inh 7, KCC2 mod -0.6, ROMK mod -0.68 and L major viab -5.
For Cc1ccc(S(=O)(=O)Nc2ccc(-c3nc4cc(NS(=O)(=O)c5ccc(C)cc5)ccc4o3)cc2)cc1 the results were WT yeast gro inh -4, Calpain2 inh inactive, KCC2 mod 0.34, ROMK mod 0.19 and L major viab 98*.
Cc1ccc(Nc2nc(NCCCN3CCOCC3)nc(N)c2[N+](=O)[O-])cc1C was read as WT yeast gro inh 27, Calpain2 inh 4, KCC2 mod -0.74 and L major viab 52*.
`CCn1ccnc1CN1CCc2c([nH]c3ccccc23)C1CC(C)C` (stereo not drawn) gave WT yeast gro inh 57, Calpain2 inh 3, KCC2 mod -0.54, ROMK mod -0.14 and L major viab 43.
Cc1ccc(-c2noc(CN(C(=O)CCCCCN3C(=O)c4ccccc4C3=O)C(C)C)n2)cc1 was read as WT yeast gro inh -10, Calpain2 inh 55*, KCC2 mod -0.35, ROMK mod -3.6 and L major viab 8.
CCc1c(C(=O)Nc2cc(C)cc(C)c2)[nH]c(C)c1C(C)=O was read as WT yeast gro inh 29, Calpain2 inh -13 and L major viab 26.
COC(=O)c1ccc(NC(=S)NCCCn2ccnc2)cc1 was read as WT yeast gro inh -4, Calpain2 inh 6, ROMK mod -1.5 and L major viab -1.
